According to PubChem BioAssay (Tox21):
Results filed as inconclusive are left out. Activity calls are given as the source filed them. Unless noted, calls come from the whole dose curve.

Assays:
[1] = Nuclear factor erythroid 2-related factor 2/antioxidant responsive element (Nrf2/ARE) small molecule agonists: luciferase reporter gene qHTS assay in human keratinocytes (AID 1919969); note: nearly all actives have a fitted effect of over 35% in size
[2] = biological target: Gonadotropin-releasing hormone receptor (Homo sapiens) (UniProt P30968); test: Human gonadotropin-releasing hormone receptor (GnRHR) small molecule agonists, calcium flux assay in GnRHR-HEK293 cells (AID 1920063); note: nearly all actives have a fitted effect of over 35% in size
Chain of Gonadotropin-releasing hormone receptor (Homo sapiens) (P30968 whole entry, looked up): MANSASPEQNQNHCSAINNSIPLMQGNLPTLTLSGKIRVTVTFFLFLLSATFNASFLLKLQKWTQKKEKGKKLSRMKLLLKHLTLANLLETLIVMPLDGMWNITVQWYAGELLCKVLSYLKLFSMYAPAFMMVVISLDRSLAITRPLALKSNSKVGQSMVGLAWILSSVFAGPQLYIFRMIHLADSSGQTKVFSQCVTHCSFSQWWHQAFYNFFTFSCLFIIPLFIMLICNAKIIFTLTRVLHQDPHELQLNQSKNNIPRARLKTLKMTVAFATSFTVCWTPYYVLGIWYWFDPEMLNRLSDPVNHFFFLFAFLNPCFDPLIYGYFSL
In short: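 We seeded human GnRHR-expressing HEK293 cells for 18 hours, loaded them with calcium dye for an hour at 37 C, added test compounds, and recorded fluorescence intensity kinetically for three minutes.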

[3] = G protein-coupled receptor (GPCR) small molecule agonists, calcium flux assay: HEK293 wild type cell line counter screen (AID 1920065)
In short: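 Calcium-sensitive dye, loaded 1 h at 37 C into cells cultured 18 h, reports compound-evoked calcium release as fluorescence (Ex/Em 480/540), measured over 3 min. Agonist mode; 15-point titrations, triplicate.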

[4] = p53 small molecule agonists, cell-based qHTS assay with human liver microsomes (AID 1963577)
In short: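 p53RE-bla cells, 4,000/well, compound added after 5 h, with human liver microsomes 0.5 mg/mL and NADPH 0.5 mg/mL final; 16 h at 37 C, then LiveBLAzer 2 h RT, fluorescence.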

[5] = p53 small molecule agonists, cell-based qHTS assay with rat liver microsomes (AID 1963578)
In short: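 p53RE-bla cells, 4,000/well, pre-incubated 5 h, then given compounds plus rat liver microsomes (0.5 mg/mL final) and NADPH (0.5 mg/mL final). Incubation 16 h at 37 C; beta-lactamase reporter read by LiveBLAzer fluorescence after 2 h at room temperature.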

[6] = p53 small molecule agonists, cell-based qHTS assay with human liver microsomes: qHTS cell viability counter screen (AID 1963579); note: nearly all actives have a fitted effect of over 45% in size
In short: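 p53RE-bla cells, 4,000/well, dosed 5 hours after plating, with human liver microsomes (0.5 mg/mL final) plus NADPH (0.5 mg/mL final), 16 hours at 37 C. Viability read as CellTiter-Glo luminescence after 30 min at room temperature.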

[7] = p53 small molecule agonists, cell-based qHTS assay with rat liver microsomes: qHTS cell viability counter screen (AID 1963580); note: nearly all actives have a fitted effect of over 45% in size
In short: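 Intracellular ATP, by CellTiter-Glo luminescence, defines viability. HCT-116 p53RE-bla cells, 4,000 per well, were compound-treated in the presence of rat liver microsomes and NADPH for 16 h at 37 C.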

[8] = p53 small molecule agonists, cell-based qHTS assay: qHTS cell viability counter screen (AID 1963581); note: nearly all actives have a fitted effect of over 45% in size
In short: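 Following 5 h attachment, HCT-116 p53RE-bla cells took up compound for 16 h at 37 C; the reporter was read with B/G FRET substrate (2 h RT), and viability then via CellTiter-Glo ATP luminescence.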

[9] = p53 small molecule agonists, cell-based qHTS assay (AID 1963582; active = well fitted activation curve with a large enough effect in the signal ratio in the repeat runs, not every such curve was filed as active; the % refers to the signal ratio)
In short: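 In this cell-based concentration-response screen, a p53 response element drives beta-lactamase; cells received DMSO-borne compounds after 5 h culture and were incubated a further 16 h before FRET substrate development.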

[10] = biological target: 5-hydroxytryptamine receptor 2A (Homo sapiens) (UniProt P28223); test: 5-hydroxytryptamine receptor 2A (HTR2A) small molecule antagonists, cell-based qHTS assay (AID 1963586); note: nearly all actives have a fitted effect of over 45% in size
Chain of 5-hydroxytryptamine receptor 2A (Homo sapiens) (P28223 whole entry, looked up): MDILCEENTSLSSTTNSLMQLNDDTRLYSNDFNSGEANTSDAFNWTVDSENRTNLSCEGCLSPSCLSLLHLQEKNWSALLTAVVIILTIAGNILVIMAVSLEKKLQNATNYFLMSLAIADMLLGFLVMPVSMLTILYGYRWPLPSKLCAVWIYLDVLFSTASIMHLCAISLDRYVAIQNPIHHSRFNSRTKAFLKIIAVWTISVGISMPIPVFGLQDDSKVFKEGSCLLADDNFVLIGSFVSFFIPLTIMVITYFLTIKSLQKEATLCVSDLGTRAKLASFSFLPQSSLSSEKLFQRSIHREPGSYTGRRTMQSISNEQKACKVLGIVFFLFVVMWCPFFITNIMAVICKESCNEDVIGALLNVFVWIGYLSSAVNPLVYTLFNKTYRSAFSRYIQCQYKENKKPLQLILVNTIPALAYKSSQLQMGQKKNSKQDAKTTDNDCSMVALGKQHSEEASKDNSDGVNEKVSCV
In short: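 Antagonist-mode intracellular calcium assay: DOI (4 nM) added after 5 min compound pre-incubation at room temperature to dye-loaded HTR2A-CHO cells. Fluorescence followed for 3 min, sampled every second.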

[11] = biological target: Muscarinic acetylcholine receptor M1 (Homo sapiens) (UniProt P11229); test: Cholinergic receptor muscarinic 1 (CHRM1) small molecule antagonists, cell-based qHTS assay (AID 1963588); note: nearly all actives have a fitted effect of over 40% in size
Chain of Muscarinic acetylcholine receptor M1 (Homo sapiens) (P11229 whole entry, looked up): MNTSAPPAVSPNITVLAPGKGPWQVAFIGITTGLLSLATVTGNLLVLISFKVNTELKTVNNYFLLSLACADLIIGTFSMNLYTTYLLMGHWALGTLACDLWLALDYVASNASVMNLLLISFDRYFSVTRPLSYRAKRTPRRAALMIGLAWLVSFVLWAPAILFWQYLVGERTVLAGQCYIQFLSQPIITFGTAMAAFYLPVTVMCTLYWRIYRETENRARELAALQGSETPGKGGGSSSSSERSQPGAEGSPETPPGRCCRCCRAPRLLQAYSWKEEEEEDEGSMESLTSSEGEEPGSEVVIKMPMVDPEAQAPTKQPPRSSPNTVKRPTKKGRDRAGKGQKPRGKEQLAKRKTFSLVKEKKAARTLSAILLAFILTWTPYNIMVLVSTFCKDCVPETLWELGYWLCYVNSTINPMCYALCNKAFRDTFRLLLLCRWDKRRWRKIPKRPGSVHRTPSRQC
In short: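 CHRM1-CHO calcium-flux assay, antagonist mode. Cells were seeded 18 h, dye-loaded 1 h at 37 C and given compound for 5 min at RT, then acetylcholine was added at 50nM. FDSS fluorescence was read 3 min; 15 concentrations, three runs.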

[12] = biological target: Muscarinic acetylcholine receptor M1 (Homo sapiens) (UniProt P11229); test: Cholinergic receptor muscarinic 1 (CHRM1) small molecule agonists, cell-based qHTS assay (AID 1963589); note: nearly all actives have a fitted effect of over 35% in size
In short: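 Measures agonist-induced intracellular calcium rise. Stable human CHRM1 CHO line, 1 h dye load at 37 C, compounds from DMSO, kinetic fluorescence read.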

[13] = cAMP Responsive Elements (CRE) small molecule agonists, cell-based qHTS assay (AID 1963590)
In short: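 A CRE-responsive beta-lactamase reporter in HEK 293T cells was used. Treatment ran 3 h at 37 C; detection used LiveBLAzer B/G FRET substrate for 2 h at room temperature.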

[14] = cAMP Responsive Elements (CRE) small molecule antagonists, cell-based qHTS assay (AID 1963591; active = well fitted inhibition curve with a large enough effect in the signal ratio in the repeat runs, not every such curve was filed as active; the % refers to the signal ratio)
In short: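 HEK293T cells carrying a CRE-driven beta-lactamase reporter receive compound and NKH477 (0.25 uM final) for 3 h. Fluorescence from LiveBLAzer B/G FRET substrate is read after 2 h at room temperature.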

[15] = biological target: Beta-2 adrenergic receptor (Homo sapiens) (UniProt P07550); test: Adrenergic beta2 receptor (ADRB2) small molecule antagonists, cell-based qHTS assay (AID 1963592); note: series mostly up to about 92 µM; nearly all actives have a fitted effect of over 50% in size
Chain of Beta-2 adrenergic receptor (Homo sapiens) (P07550 whole entry, looked up): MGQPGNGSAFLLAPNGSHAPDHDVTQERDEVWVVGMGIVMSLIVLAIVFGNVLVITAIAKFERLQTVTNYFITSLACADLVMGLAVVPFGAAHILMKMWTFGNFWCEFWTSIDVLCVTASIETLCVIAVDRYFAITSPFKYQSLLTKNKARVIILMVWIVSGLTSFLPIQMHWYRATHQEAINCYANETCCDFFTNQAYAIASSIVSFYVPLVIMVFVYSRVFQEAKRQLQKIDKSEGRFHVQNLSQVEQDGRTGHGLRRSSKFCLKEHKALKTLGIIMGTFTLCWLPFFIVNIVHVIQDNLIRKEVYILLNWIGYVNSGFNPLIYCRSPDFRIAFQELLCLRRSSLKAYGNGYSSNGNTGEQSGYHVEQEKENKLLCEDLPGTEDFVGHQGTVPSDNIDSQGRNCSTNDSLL
In short: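 Cells (CHO, stable ADRB2 overexpression) incubated 18-20hr at 37C; compounds added from DMSO; agonist mix (1nM isoproterenol, 100uM IBMX, 25uM Ro-20-1724) added; 0.5hr RT; d2-cAMP and anti-cAMP-cryptate added; 1hr RT; 665/615 nm read.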

[16] = biological target: D(2) dopamine receptor (Homo sapiens) (UniProt P14416); test: Dopamine D2 receptor (DRD2) small molecule agonists, cell-based qHTS assay (AID 1963594); note: nearly all actives have a fitted effect of over 35% in size
Chain of D(2) dopamine receptor (Homo sapiens) (P14416 whole entry, looked up): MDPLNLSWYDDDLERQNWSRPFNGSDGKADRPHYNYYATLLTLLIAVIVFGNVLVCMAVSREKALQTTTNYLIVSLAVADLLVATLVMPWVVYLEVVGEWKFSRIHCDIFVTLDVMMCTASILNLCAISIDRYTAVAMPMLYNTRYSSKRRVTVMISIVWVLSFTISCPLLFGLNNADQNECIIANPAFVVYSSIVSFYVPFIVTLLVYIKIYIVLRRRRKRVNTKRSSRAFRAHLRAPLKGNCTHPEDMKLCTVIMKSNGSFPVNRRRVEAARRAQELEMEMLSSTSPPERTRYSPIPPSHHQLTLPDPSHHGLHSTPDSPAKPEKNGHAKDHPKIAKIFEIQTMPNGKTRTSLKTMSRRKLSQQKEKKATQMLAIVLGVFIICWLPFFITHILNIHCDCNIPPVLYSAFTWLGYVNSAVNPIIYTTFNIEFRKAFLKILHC
In short: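 cAMP accumulation in DRD2-HEK293 cells measured by HTRF after 1 h detection; compounds added 10 min before NKH477 (200nM […]) forskolin-analogue stimulation, 30 min at room temperature, with Ro20-1724 present at 0.1 mM final.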

[17] = biological target: D(2) dopamine receptor (Homo sapiens) (UniProt P14416); test: Dopamine D2 receptor (DRD2) small molecule antagonists, cell-based qHTS assay (AID 1963595; active = well fitted inhibition curve with a large enough effect in the signal ratio in the repeat runs, with a control signal flat; the % refers to the signal ratio)
In short: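 Human DRD2 antagonist qHTS measuring cAMP by HTRF. The cells are exposed to compound for 10 min, then to NKH477 (200 nM) and quinpirole (12 nM) for 30 min at RT, with Ro20-1724 (0.1 mM) present throughout.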

[18] = biological target: 5-hydroxytryptamine receptor 2A (Homo sapiens) (UniProt P28223); test: 5-hydroxytryptamine receptor 2A (HTR2A) small molecule agonists, cell-based qHTS assay (AID 1963587); note: nearly all actives have a fitted effect of over 30% in size
In short: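 Kinetic calcium-flux fluorescence (2 min, 1 sec intervals) after compound addition in agonist mode. HTR2A-CHO cells were cultured 18 h, then dye-loaded 1 h at 37 C.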

[19] = biological target: Beta-2 adrenergic receptor (Homo sapiens) (UniProt P07550); test: Adrenergic beta2 receptor (ADRB2) small molecule agonists, cell-based qHTS assay (AID 1963593);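 note: CHO cells stably overexpressing human ADRB2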
In short: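 CHO cells stably over-expressing ADRB2 were plated overnight at 37C, then dosed with compounds plus a stimulation mix containing 100uM IBMX and 25uM Ro-20-1724 for 0.5hr at room temperature. cAMP was measured by HTRF competition, 1hr.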

[20] = biological target: KiSS-1 receptor (Homo sapiens) (UniProt Q969F8); test: Human kisspeptin (KISS1R) small molecule agonists, calcium flux assay in KISS1R-HEK293 cells (AID 1920064; active = well fitted activation curve with a large enough effect in the repeat runs)
Chain of KiSS-1 receptor (Homo sapiens) (Q969F8 whole entry, looked up): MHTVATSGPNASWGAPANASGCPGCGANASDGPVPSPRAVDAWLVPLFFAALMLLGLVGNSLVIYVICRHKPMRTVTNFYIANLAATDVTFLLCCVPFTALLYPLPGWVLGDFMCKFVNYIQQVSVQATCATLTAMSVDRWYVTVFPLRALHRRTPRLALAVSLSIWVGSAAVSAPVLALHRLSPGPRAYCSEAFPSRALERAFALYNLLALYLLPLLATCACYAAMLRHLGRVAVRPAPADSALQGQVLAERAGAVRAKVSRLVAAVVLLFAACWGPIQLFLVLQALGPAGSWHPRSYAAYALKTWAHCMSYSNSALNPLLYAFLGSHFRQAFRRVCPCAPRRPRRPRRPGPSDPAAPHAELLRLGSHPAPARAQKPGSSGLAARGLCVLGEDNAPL
In short: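 Kinetic calcium assay, 1 s sampling over 3 min at Ex/Em 480/540, in HEK293 cells engineered with human KISS1R; compounds delivered in DMSO after 1 h dye loading.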
% is set by controls: 0 for no effect and ±100 for the full control effect.

O=C(O)CN(CCCN(CC(=O)O)CC(=O)O)CC(=O)O
inactive: activity, positive = activation [1] -12.6% [at 19 µM] | activity change [2] 14.7% [at 11.8 µM, active compounds read high] | activation [3] 9.2% [at 11.8 µM] | activation [4] -11.5% [at 13.5 µM] | activation [5] -0.0734% [at 13.6 µM] | activity change, negative = cytotoxicity [6] 10.7% [at 13.5 µM] | activity change, negative = cytotoxicity [7] 9.92% [at 13.5 µM] | activity change, negative = cytotoxicity [8] 11.6% [at 13.5 µM] | activation [9] 5.83% [at 13.5 µM] | activity, negative = inhibition [10] 19% [at 12.7 µM] | activity, negative = inhibition [11] -1.12% [at 12.6 µM] | activation [12] 5.74% [at 15.8 µM] | activation [13] 1.21% [at 19 µM] | activity change, negative = inhibition [14] 19.1% [at 18.9 µM] | activity change, negative = inhibition [15] 0.405% [at 19 µM] | activation [16] -4.48% [at 19 µM] | activity change, negative = inhibition [17] 6.03% [at 18.9 µM]

C=CC(=O)NCOCCCC
inactive: Potency [1] | Potency [2] | Potency [3] | Potency [6] | Potency [7] | Potency [8] | Potency [10] | Potency [18] | Potency [11] | Potency [12] | Potency [13] | Potency [14] | Potency [15] | Potency [19] | Potency [16] | Potency [17]

CCCCOC(=O)CCS
inactive: Potency [1] | Potency [2] | Potency [3] | Potency [4] | Potency [5] | Potency [6] | Potency [8] | Potency [9] | Potency [10] | Potency [18] | Potency [13] | Potency [14] | Potency [15] | Potency [19] | Potency [16] | Potency [17]

CC12CCC(C1)C(C)(C)C2O (stereo not given)
inactive: Potency [1] | Potency [4] | Potency [5] | Potency [6] | Potency [7] | Potency [8] | Potency [9] | Potency [10] | Potency [18] | Potency [11] | Potency [12] | Potency [13] | Potency [14] | Potency [15] | Potency [19] | Potency [16] | Potency [17]

CCCCOC(=O)[C@H](C)O
inactive: Potency [1] | Potency [2] | Potency [3] | Potency [4] | Potency [5] | Potency [6] | Potency [8] | Potency [9] | Potency [10] | Potency [18] | Potency [11] | Potency [12] | Potency [13] | Potency [14] | Potency [15] | Potency [19] | Potency [16] | Potency [17]

CC1CCC(C(C)(C)S)C(=O)C1 (stereo not given)
inactive: Potency [2] | Potency [20] | Potency [3] | Potency [5] | Potency [6] | Potency [7] | Potency [8] | Potency [9] | Potency [10] | Potency [18] | Potency [11] | Potency [12] | Potency [13] | Potency [14] | Potency [16] | Potency [17]

O=C1CC2(CCCC2)CC(=O)N1CCCCN1CCN(c2ncccn2)CC1
inactive: Potency [1] | Potency [20] | Potency [3] | Potency [6] | Potency [7] | Potency [8] | Potency [13] | Potency [14] | Potency [15] | Potency [19] | Potency [16]

CC(C)c1cc2c(cc1S(=O)(=O)O)[C@@]1(C)CCC[C@@](C)(C(=O)O)[C@@H]1CC2
inactive: Potency [2] | Potency [20] | Potency [3] | Potency [4] | Potency [5] | Potency [6] | Potency [7] | Potency [8] | Potency [9] | Potency [10] | Potency [18] | Potency [11] | Potency [12] | Potency [13] | Potency [14] | Potency [15] | Potency [19] | Potency [16] | Potency [17]
